From the supplement of paper PMC10849652
Targets with a hit are over-represented here; the source holds about 7,900 in all. About 0.6% of all pairs of compound and target were hits.

compound: CCN(CC)Cc1ccc2cc(COC(=O)Nc3ccc(C(=O)NO)cc3)ccc2c1 [givinostat]; assay: log2 fold change, soluble protein after heating vs DMSO (PISA); higher = thermal stabilisation; K562 cells, 10 uM, 30 min; active = over 0.2 and 3.5 SD of the protein, either way, in both replicates (recomputed)
Summary of the method: (§1)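 Values are thermal stability changes relative to control samples and are taken from duplicates. They are stated as log2 fold changes. Before quantification by TMTpro 16plex LC-MS/MS with equalised channel sums, K562 cells at 2×10^6 cells/mL were treated with 10 μM compound for 30 min, heated in aliquots for 3 min across 48°C-58°C, pooled, extracted in PBS with 0.5% NP-40 at 4°C, and centrifuged at 21,000xg for 90 min to give the soluble supernatant.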

Chain of UniProt P08174 (P08174 whole entry, looked up): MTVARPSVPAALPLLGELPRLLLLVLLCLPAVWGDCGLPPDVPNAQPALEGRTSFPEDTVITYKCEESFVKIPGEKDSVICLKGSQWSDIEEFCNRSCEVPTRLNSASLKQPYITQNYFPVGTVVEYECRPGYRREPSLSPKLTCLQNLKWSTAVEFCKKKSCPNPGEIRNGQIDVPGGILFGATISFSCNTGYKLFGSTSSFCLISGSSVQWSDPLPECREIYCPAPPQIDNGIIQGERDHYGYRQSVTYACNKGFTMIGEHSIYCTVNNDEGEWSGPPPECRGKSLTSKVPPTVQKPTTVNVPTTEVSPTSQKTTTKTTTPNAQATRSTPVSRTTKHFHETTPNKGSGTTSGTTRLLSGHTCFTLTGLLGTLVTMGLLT
Chain of UniProt P67870 (P67870 whole entry, looked up): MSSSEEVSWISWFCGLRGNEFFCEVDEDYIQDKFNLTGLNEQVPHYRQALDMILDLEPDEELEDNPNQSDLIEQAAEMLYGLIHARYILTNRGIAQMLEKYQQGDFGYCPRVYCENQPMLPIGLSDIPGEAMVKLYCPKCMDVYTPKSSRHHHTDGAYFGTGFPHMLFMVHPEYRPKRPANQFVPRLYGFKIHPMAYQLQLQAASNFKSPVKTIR
Chain of UniProt P83916 (P83916 whole entry, looked up): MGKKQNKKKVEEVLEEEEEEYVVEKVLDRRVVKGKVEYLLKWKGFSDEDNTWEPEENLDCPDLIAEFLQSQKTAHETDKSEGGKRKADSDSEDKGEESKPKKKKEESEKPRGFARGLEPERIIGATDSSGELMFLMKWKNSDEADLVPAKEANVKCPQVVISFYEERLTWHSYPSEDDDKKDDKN
Chain of UniProt Q8IWV2 (Q8IWV2 whole entry, looked up): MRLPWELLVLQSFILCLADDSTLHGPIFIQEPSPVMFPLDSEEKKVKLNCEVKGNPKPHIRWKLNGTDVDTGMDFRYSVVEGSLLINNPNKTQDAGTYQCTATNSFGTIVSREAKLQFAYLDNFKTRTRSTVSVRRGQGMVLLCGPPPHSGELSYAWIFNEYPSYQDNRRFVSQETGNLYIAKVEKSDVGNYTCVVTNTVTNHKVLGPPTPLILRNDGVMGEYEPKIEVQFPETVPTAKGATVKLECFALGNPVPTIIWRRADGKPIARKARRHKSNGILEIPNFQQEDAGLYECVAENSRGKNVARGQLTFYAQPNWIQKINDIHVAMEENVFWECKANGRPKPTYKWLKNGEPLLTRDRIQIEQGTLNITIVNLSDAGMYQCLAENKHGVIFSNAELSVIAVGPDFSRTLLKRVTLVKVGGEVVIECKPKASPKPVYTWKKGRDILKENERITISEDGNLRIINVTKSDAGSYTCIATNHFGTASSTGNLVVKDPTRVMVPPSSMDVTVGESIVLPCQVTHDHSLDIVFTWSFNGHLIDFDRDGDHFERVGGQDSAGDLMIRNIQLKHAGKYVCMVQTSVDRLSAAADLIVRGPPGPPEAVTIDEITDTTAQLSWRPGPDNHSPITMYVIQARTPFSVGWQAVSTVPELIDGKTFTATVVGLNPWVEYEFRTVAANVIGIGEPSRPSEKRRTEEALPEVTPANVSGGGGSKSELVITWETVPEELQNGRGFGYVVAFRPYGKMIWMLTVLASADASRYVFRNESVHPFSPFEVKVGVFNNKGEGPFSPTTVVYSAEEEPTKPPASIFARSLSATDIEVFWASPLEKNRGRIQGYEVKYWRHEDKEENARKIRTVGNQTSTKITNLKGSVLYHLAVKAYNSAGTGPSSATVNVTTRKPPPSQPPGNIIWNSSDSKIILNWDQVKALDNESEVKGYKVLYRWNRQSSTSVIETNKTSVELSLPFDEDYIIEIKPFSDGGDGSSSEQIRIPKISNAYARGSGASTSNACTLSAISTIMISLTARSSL
Chain of UniProt Q86X83 (Q86X83 whole entry, looked up): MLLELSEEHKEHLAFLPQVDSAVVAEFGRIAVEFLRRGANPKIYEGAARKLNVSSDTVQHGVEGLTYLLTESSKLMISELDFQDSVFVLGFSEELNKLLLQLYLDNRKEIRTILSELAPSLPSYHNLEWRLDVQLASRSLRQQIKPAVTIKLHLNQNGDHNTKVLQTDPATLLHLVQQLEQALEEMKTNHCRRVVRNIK
Chain of UniProt Q9NRR8 (Q9NRR8 whole entry, looked up): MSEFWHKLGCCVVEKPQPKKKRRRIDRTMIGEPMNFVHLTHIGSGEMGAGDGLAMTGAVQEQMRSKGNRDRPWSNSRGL
Chain of UniProt Q9UNS2 (Q9UNS2 whole entry, looked up): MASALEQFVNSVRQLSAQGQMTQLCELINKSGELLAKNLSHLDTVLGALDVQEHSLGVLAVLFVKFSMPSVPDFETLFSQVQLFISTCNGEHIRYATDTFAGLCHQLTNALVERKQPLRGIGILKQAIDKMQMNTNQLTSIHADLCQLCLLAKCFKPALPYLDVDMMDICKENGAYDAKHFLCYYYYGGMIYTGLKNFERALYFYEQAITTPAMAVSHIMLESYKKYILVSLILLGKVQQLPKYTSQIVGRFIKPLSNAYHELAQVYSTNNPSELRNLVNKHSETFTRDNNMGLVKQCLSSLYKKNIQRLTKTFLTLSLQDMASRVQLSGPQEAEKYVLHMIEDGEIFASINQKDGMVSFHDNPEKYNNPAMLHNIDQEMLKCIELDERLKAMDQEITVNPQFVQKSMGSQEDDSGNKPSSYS
Chain of UniProt Q8IUI8 (Q8IUI8 whole entry, looked up): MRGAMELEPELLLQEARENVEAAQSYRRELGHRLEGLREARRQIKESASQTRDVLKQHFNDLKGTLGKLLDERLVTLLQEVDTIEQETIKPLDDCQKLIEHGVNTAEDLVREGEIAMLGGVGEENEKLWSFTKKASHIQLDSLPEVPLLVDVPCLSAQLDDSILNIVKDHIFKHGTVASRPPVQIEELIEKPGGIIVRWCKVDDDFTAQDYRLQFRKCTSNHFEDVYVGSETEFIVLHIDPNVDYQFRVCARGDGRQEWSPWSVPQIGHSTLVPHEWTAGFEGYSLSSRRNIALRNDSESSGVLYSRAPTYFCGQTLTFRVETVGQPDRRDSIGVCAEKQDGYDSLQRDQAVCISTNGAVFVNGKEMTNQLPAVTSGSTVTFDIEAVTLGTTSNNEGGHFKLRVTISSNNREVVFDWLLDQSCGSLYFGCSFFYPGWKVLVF
Chain of UniProt O15234 (O15234 whole entry, looked up): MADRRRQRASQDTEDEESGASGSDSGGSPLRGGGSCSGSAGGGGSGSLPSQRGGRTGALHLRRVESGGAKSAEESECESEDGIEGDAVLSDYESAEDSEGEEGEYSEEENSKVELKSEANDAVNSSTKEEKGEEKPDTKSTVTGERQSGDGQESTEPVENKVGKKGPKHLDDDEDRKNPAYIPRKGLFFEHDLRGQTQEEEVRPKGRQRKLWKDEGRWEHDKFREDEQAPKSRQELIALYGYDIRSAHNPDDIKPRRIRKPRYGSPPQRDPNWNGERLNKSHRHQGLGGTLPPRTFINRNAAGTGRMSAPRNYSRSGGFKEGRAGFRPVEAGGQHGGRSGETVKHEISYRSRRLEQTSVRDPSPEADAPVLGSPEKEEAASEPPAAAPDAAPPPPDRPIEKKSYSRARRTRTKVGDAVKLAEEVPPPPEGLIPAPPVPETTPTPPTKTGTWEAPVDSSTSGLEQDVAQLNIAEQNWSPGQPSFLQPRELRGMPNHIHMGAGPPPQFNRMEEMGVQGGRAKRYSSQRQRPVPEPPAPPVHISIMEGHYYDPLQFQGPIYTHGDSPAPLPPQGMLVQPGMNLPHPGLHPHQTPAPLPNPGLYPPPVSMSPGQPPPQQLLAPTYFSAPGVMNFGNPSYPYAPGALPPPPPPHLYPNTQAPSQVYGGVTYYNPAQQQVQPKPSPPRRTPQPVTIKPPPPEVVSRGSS
Chain of UniProt P08962 (P08962 whole entry, looked up): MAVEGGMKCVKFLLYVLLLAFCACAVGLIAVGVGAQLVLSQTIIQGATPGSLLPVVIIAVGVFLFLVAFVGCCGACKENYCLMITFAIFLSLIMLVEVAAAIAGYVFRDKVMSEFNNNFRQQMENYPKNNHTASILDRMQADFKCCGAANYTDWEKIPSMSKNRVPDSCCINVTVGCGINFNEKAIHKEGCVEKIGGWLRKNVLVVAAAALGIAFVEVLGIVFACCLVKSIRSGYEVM
Chain of UniProt P16152 (P16152 whole entry, looked up): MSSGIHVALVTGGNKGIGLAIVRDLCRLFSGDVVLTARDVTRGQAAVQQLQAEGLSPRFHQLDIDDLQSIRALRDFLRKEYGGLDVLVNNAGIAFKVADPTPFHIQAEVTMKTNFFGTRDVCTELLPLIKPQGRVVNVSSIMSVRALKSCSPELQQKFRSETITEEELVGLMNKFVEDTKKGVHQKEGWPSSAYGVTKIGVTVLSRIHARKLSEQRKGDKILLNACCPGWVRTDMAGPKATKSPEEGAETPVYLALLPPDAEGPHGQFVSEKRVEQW
Chain of UniProt Q14677 (Q14677 whole entry, looked up): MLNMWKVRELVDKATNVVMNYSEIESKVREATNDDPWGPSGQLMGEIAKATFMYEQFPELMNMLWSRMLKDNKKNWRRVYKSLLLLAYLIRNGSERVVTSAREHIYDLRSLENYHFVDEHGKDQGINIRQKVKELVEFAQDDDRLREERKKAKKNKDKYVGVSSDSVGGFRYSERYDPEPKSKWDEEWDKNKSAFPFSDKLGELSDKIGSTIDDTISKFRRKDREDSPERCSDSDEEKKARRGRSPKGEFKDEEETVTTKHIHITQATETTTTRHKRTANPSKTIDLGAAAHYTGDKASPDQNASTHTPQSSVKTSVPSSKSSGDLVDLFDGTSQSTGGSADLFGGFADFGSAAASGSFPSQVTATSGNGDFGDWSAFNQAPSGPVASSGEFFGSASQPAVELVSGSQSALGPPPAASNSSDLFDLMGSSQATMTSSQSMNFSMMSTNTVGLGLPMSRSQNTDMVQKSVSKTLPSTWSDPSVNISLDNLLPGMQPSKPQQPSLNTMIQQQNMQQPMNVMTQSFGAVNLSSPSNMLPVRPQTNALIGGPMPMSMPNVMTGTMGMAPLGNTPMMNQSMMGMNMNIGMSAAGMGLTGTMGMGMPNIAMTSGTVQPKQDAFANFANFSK

log2 fold change, inactive:
CERT isoform 3 (UniProt Q9Y5P4) -0.027
CCDC57 (UniProt Q2TAC2) 0.027
CRKL (UniProt P46109) 0.009
CBX1 (UniProt P83916) -0.042
CBX5 (UniProt P45973) 0.043
CRLF3 (UniProt Q8IUI8) 0.065
CASC3 (UniProt O15234) -0.045
CD55 isoform 7 (UniProt P08174) 0
CALCOCO2 isoform 4 (UniProt Q13137) 0
CETN3 (UniProt O15182) 0.008
CHAC2 (UniProt Q8WUX2) 0.007
CPSF7 isoform 3 (UniProt Q8N684) 0.01
CNTN4 (UniProt Q8IWV2) 0.278
CD63 (UniProt P08962) 0.096
CCDC59 (UniProt Q9P031) 0.086
CBR1 (UniProt P16152) 0.005
CHP1 (UniProt Q99653) -0.035
CLINT1 isoform 3 (UniProt Q14677) -0.01
COMMD2 (UniProt Q86X83) 0.11
C9orf72 (UniProt Q96LT7) -0.022
CLUH (UniProt O75153) 0.016
CERS2 (UniProt Q96G23) -0.038
CKB (UniProt P12277) -0.013
CHCHD1 (UniProt Q96BP2) 0.013
CDK5RAP3 isoform 4 (UniProt Q96JB5) 0.109
CAD (UniProt P27708) 0.008
CSTF3 (UniProt Q12996) -0.05
CSNK2B (UniProt P67870) -0.03
CCZ1 (UniProt P86791) 0.028
CDC42SE1 (UniProt Q9NRR8) -0.236
COPS3 (UniProt Q9UNS2) -0.056
C4orf33 (UniProt Q8N1A6) 0.055
CTBS (UniProt Q01459) 0.039
CALB1 (UniProt P05937) -0.031
CAMKK2 (UniProt Q96RR4) -0.017
CAMSAP1 isoform 3 (UniProt Q5T5Y3) 0.151

compound: CCN(CCCOc1ccc2c(Nc3cc(CC(=O)Nc4cccc(F)c4)[nH]n3)ncnc2c1)CCOP(=O)(O)O [barasertib]; assay: as above
Summary of the method: as §1

log2 fold change, inactive:
CERT isoform 3 (UniProt Q9Y5P4) -0.002
CCDC57 (UniProt Q2TAC2) 0.015
CRKL (UniProt P46109) 0.01
CBX1 (UniProt P83916) -0.009
CBX5 (UniProt P45973) -0.05
CRLF3 (UniProt Q8IUI8) 0.073
CASC3 (UniProt O15234) 0.043
CD55 isoform 7 (UniProt P08174) -0.057
CALCOCO2 isoform 4 (UniProt Q13137) 0.022
CETN3 (UniProt O15182) 0.043
CHAC2 (UniProt Q8WUX2) 0.079
CPSF7 isoform 3 (UniProt Q8N684) -0.044
CNTN4 (UniProt Q8IWV2) 0.055
CD63 (UniProt P08962) -0.025
CCDC59 (UniProt Q9P031) -0.013
CBR1 (UniProt P16152) 0.025
CHP1 (UniProt Q99653) 0.009
CLINT1 isoform 3 (UniProt Q14677) -0.047
COMMD2 (UniProt Q86X83) 0.053
C9orf72 (UniProt Q96LT7) 0.042
CLUH (UniProt O75153) 0.033
CERS2 (UniProt Q96G23) -0.002
CKB (UniProt P12277) -0.002
CHCHD1 (UniProt Q96BP2) -0.105
CDK5RAP3 isoform 4 (UniProt Q96JB5) 0.029
CAD (UniProt P27708) 0.002
CSTF3 (UniProt Q12996) 0.007
CSNK2B (UniProt P67870) -0.008
CCZ1 (UniProt P86791) -0.011
CDC42SE1 (UniProt Q9NRR8) 0.071
COPS3 (UniProt Q9UNS2) 0.016
C4orf33 (UniProt Q8N1A6) 0.03
CTBS (UniProt Q01459) 0.03
CALB1 (UniProt P05937) 0.037
CAMKK2 (UniProt Q96RR4) 0.058
CAMSAP1 isoform 3 (UniProt Q5T5Y3) 0.077
